# Values joined by “and” are separate entries in the source; they are usually repeats but may differ in a detail not shown here. Identical values can stand only once. Records with an inconclusive call do not appear. A structure can be active in one record and inactive in another. A number with no mark means an inactive call. Active and inactive are the calls of the source. Calls come from the whole dose curve; as a rule, active = well fitted inhibition curve with a large enough effect; inconclusive = small, poorly fitted or top-dose-only effect; inactive = flat fitted curve, though single readings scatter.
# System: KB-3-1
# Assay: Cytotoxic Profiling of Annotated Libraries Using Quantitative High-Throughput Screening (AID 1296008); note: nearly all actives have a fitted effect of over 60% in size
# Conditions: Five cell lines viability, CellTiter-Glo ATP luminescence, 48-72 h; max response: stronger effect = lower value
# From the text: Cell-based phenotypic screening is a commonly used approach to discover biological pathways, novel drug targets, chemical probes and high-quality hit-to-lead molecules. Many hits identified from high-throughput screening campaign are ruled out through a series of follow-up potency, selectivity/specificity, and cytotoxicity assays. Prioritization of molecules with little or no cytotoxicity for a more in-depth downstream evaluation influence the future direction of projects, so cytotoxicity profiling of the screening libraries at early stage is essential for increasing the likelihood of candidate success. […] For the annotated library, we also examined the primary targets and mechanistic pathways regularly associated with cell death. To our knowledge, this is the first study to use high-throughput screening to profile large libraries for cytotoxicity assessment in both normal and cancer cell lines. In summary, the results generated here constitutes a valuable resource for the scientific community and provides insight on identifying cytotoxic compounds with particular mechanisms of action, and prioritizing compounds with suitable cytotoxicity profile for further evaluation.
# A pintool (Kalypsys) was used to transfer 23 nL of compound solution to the 1536-well assay plates. After 48 or 72 hr incubation at 37 degree Celsius, 5% CO2 and 95% humidity, 2.5 uL of CellTiter-Glo (Promega) was dispensed into each well using a dispenser (Aspect Automation, St. Paul, MN) with solenoid valves (Lee Valves, Westbrook CT). Plates were left at room temperature for 10 min before imaging the ATP-coupled luminescence using a ViewLux microplate imager (PerkinElmer, Waltham, MA).
# % is set by controls: 0 for no effect and ±100 for the full control effect; potency is the fitted concentration of half-maximal effect.
SMILES,max response,Potency,outcome
CC(C)NCC(O)COc1ccc(CCOCC2CC2)cc1 (stereo not given),1.84%,–,–
O=C(CCCN1CCC(O)(c2ccc(Cl)cc2)CC1)c1ccc(F)cc1,1.13%,–,–
CC12CC3CC(C)(C1)CC(N)(C3)C2,0.442%,–,–
CC(C)Cc1ccc(C(C)C(=O)O)cc1 (stereo not given),1.49% and -2.93%,–,–
O=C1c2c(O)ccc(O)c2C(=O)c2c(NCCNCCO)ccc(NCCNCCO)c21,–,0.296 µM (active),–
O=c1[nH]cc(F)c(=O)[nH]1,22.7% and -20.8%,–,–
Clc1ccccc1C(c1ccccc1)(c1ccccc1)n1ccnc1,-12.5%,–,–
CS(=O)(=O)Nc1ccc([N+](=O)[O-])cc1Oc1ccccc1,0.301% and -0.592%,–,–
Clc1ccc(C(c2ccccc2Cl)C(Cl)Cl)cc1 (stereo not given),-10.1% and -1.61%,–,–
COc1ccccc1OCCNCC(O)COc1cccc2[nH]c3ccccc3c12 (stereo not given),1.19% and -0.545%,–,–
NCCc1cnc[nH]1,-8.33%,–,inactive
NC(=O)NO,2.92%,6.62 µM (active),–
O=C1N(c2ccccc2)c2ccccc2C1(Cc1ccncc1)Cc1ccncc1,0.123%,–,inactive
CC(C)C(=O)Nc1ccc([N+](=O)[O-])c(C(F)(F)F)c1,-17.3% and -13.1%,–,–
CC(CCc1ccc(O)cc1)NCCc1ccc(O)c(O)c1 (stereo not given),-2.1%,–,–
CN1C2CCC1CC(OC(=O)C(CO)c1ccccc1)C2 (stereo not given),0.626%,–,–
Fc1ccc([C@@H]2CCNC[C@H]2COc2ccc3c(c2)OCO3)cc1,-16.5% and -9.57%,–,–
CC#C[C@]1(O)CC[C@H]2[C@@H]3CCC4=CC(=O)CCC4=C3[C@@H](c3ccc(N(C)C)cc3)C[C@@]21C,-19.9%,–,–

SMILES,max response,Potency,outcome
Cc1cnc(C(=O)NCCc2ccc(S(=O)(=O)NC(=O)NC3CCCCC3)cc2)cn1,-28.8% and 2.82%,–,–
CN1CCC(=C2c3ccccc3CC(=O)c3sccc32)CC1,-4.06%,–,–
COc1ccccc1N1CCN(CC(O)COc2cccc3ccccc23)CC1 (stereo not given),9.55%,–,–
CN(C)c1nc(N(C)C)nc(N(C)C)n1,0.844% and 0.45%,–,–
Cc1ccc(C(=O)Nc2ccc(S(=O)(=O)O)c3cc(S(=O)(=O)O)cc(S(=O)(=O)O)c23)cc1NC(=O)c1cccc(NC(=O)Nc2cccc(C(=O)Nc3cc(C(=O)Nc4ccc(S(=O)(=O)O)c5cc(S(=O)(=O)O)cc(S(=O)(=O)O)c45)ccc3C)c2)c1,9.63% and 6.6%,–,–
CCCCc1oc2ccccc2c1C(=O)c1cc(I)c(OCCN(CC)CC)c(I)c1,-16.7% and -5.99% and -5.01%,–,–
Nc1nnc(-c2cccc(Cl)c2Cl)c(N)n1,6.78% and 8.12%,–,–
O=c1c(-c2ccc(O)cc2)coc2cc(O)cc(O)c12,32.1%,–,inactive
Cn1ccc2cc3c(cc21)CCN3C(=O)Nc1cccnc1,29.1% and 8.13%,–,–
C[C@H]1c2cccc(O)c2C(O)=C2C(=O)[C@]3(O)C(O)=C(C(N)=O)C(=O)[C@@H](N(C)C)[C@@H]3[C@@H](O)[C@@H]21,10.8% and -8.7%,–,–
Clc1ccc2nsnc2c1NC1=NCCN1,-0.508% and 0.187%,–,–
COc1cc2nc(N(C)CCCNC(=O)C3CCCO3)nc(N)c2cc1OC (stereo not given),9.19% and 1.98%,–,–
Clc1ccc2c(c1)C(N1CCNCC1)=Nc1ccccc1O2,6.74% and 1.6%,–,–
COc1cc2nc(N3CCN(C(=O)C4COc5ccccc5O4)CC3)nc(N)c2cc1OC (stereo not given),19.6% and -6.62%,–,–
O=C(c1ccc(F)cc1)C1CCN(CCn2c(=O)[nH]c3ccccc3c2=O)CC1,-2.16% and 6.29%,–,–
CCOC(=O)C(C)(C)Oc1ccc(Cl)cc1,9.24% and 4.33%,–,–
COc1nc(C)nc(Cl)c1NC1=NCCN1,11.6% and 7.19%,–,–
Cc1cc(C(C)(C)C)c(O)c(C)c1CC1=NCCN1,1.72% and -15.7%,–,–
